The list is not random: actives were taken first. Their share in the collection is about 21%.
Pf growth 48h: P. falciparum growth inhibition at 48 hours (one generation). P. falciparum luciferase growth in erythrocytes, 48 h. Potency, µM (series often up to 28.7 µM), usual class: inhibitors. 310,000 compounds, 5.9% hits
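Growth was read as firefly luciferase luminescence after a 48 h, 37 C, 5% CO2 exposure of compounds to reporter-bearing P. falciparum cultures (0.1% parasitemia, 2% hematocrit final) in Albumax-supplemented RPMI 1640.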
CHX counter: counter-screen for Shiga toxin inhibitors: cycloheximide protein synthesis inhibition; max response, %; cell reporter, cycloheximide protein synthesis inhibition counterscreen; 300,000 compounds, 12% hits; in the data active means max response mostly above about 13%, no sharp cut-off; inactive means mostly below about 14%; further: read at 38.3 µM for the half of the compounds with a filed dose
HCMV inh: inhibitors of human cytomegalovirus; HFF cells, HCMV-luciferase reporter, 72 h; active compounds read low; activity change, negative = inhibition, % at 57.5 µM; 410,000 compounds, 4.5% hits; in the data active means activity change below about -60%; inconclusive means no clear call, values can overlap the other calls; inactive means above about -39%
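Luciferase read-out from HCMV-luciferase-infected HFFs (MOI 1 PFU/cell) 72 h post infection at 37C; compounds added after 16 h cell attachment; activity normalized between buffer-only basal and Salinomycin (10uM) inhibitor controls.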
Pf growth 96h: P. falciparum growth inhibition at 96 hours | P. falciparum luciferase reporter growth, 96 h | Potency, µM (series often up to 28.7 µM), most hits filed as inhibitors | 320,000 compounds, 6.9% hits | AID 504834
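Two parasite generations (96 h, 37 C, 5% CO2) of compound exposure in infected erythrocytes (0.05% parasitemia, 2% hematocrit). Luciferase-reporter P. falciparum; decreased luminescence indicates inhibited growth, aimed at apicoplast-acting delayed death.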
HCV inh: HCV inhibition. Huh7.5.1 HCVcc-Cre infection, luciferase reporter, 44 h. Potency, µM (titrated, usually from 41.8 µM), most hits filed as inhibitors. AID 651820. 340,000 compounds, 3.4% hits
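Whole-lifecycle infectious HCVcc-Cre system; cells 1,000/well, compound then virus (~0.5 moi) added 4 h after plating, 44 h culture. Luciferase read 15 sec following 15 min substrate incubation, room temp.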
Shiga toxin inh: Shiga toxin inhibition. inhibition, % at 38.7 µM. Vero cells, Shiga toxin protein synthesis inhibition reporter. 290,000 compounds, 9.2% hits; in the data active means inhibition mostly above about 28%, no sharp cut-off; inactive means mostly below about 43%
Of the large screens only hits and unclear results are named; the others gave an inactive call. Unless noted, the call rests on the fitted dose curve; in most records, active means well fitted inhibition curve with a large enough effect; inconclusive means small, poorly fitted or top-dose-only effect, or another doubt; inactive means no such curve, though single readings can be large or run the other way.

O=C(CSc1nnc(-c2ccncc2)n1Cc1ccco1)OC1CCCCC1	none (no result: Pf growth 96h)
C/C(Cn1nnc([N+](=O)[O-])n1)=N\NC(=O)c1ccccc1Cl	Pf growth 48h 7.38µM, CHX counter 22.3, Pf growth 96h 9.28µM
CC(=O)Nc1c(I)c(C(=O)N[C@H]2[C@@H](O)[C@H](O)[C@H](CO)O[C@@H]2O)c(I)c(N(C)C(C)=O)c1I	none (no result: CHX counter, HCMV inh, HCV inh, Shiga toxin inh)
CC(CO)NS(=O)(=O)c1cc(Cl)ccc1F (configuration not stated)	none (no result: Pf growth 48h, CHX counter, Pf growth 96h, HCV inh, Shiga toxin inh)
CCNc1nc(NCC)n2c(SCC(=O)Nc3cc(OC)ccc3OC)nnc2n1	Pf growth 48h inconclusive, Pf growth 96h 8.3µM (no result: CHX counter, Shiga toxin inh)
CCN(CC)CCNC(=O)c1ccc2c(c1)N(Cc1ccccc1)C(=O)c1ccccc1S2=O (configuration not stated)	HCMV inh -70 (no result: Pf growth 48h, CHX counter, Pf growth 96h, HCV inh, Shiga toxin inh)
COc1cc(/C=C/C(=O)Nc2ccc3[nH]c(=O)[nH]c3c2)cc(OC)c1OC	Pf growth 48h 10.4µM
Cc1cccc(C(=O)NC(=S)NNC(=O)c2cccs2)c1	HCMV inh inconclusive, Pf growth 96h inconclusive, Shiga toxin inh 25
O=C(Nc1ccc2c(c1)OCCO2)c1ccc2nccnc2c1	CHX counter 33 (no result: Pf growth 96h)
COc1ccccc1NC(=O)Nc1nc(CC(=O)Nc2ccc(OC)c(OC)c2)cs1	Pf growth 48h inconclusive, Pf growth 96h 5.2µM, HCV inh inconclusive (no result: CHX counter, Shiga toxin inh)
COc1cccc(N2C(=O)C3ON(c4ccccc4)C(c4cccs4)C3C2=O)c1 (configuration not stated)	none (no result: Pf growth 48h)
CCOC(=O)c1cc(-c2ccco2)nc2c1c(C)nn2-c1ccccc1	Pf growth 48h 9.28µM
O=C(NCCC1CCCCN1S(=O)(=O)c1ccc(F)cc1)C(=O)NCCN1CCOCC1 (configuration not stated)	Pf growth 96h inconclusive (no result: CHX counter, Shiga toxin inh)
O=C(CCCO)N/N=C/c1ccccc1[N+](=O)[O-]	HCMV inh inconclusive, Shiga toxin inh 38.8
CCOC(=O)Cn1c(=O)oc2cc(S(=O)(=O)N3CCc4ccccc43)ccc21	HCMV inh inconclusive, Pf growth 96h 13µM (no result: Pf growth 48h)
CC1(c2ccc(OC(F)F)cc2)NC(=O)N(CC(=O)Nc2ccc(Cl)cc2F)C1=O (configuration not stated)	CHX counter 13, HCV inh inconclusive
CCOc1ccc(OCC)c(NC(=O)CN2CCN(c3cccc(C)c3)CC2)c1	Pf growth 48h 13.1µM, HCV inh inconclusive
COc1cc(NC(=O)c2ccccn2)cc(OC)c1OC	none
C(/C=C/c1ccccn1)=C\c1ccccc1	none (no result: Pf growth 48h, CHX counter, Pf growth 96h, Shiga toxin inh)
Cc1ccc(NC(=O)C/C(N)=N/OC(=O)Nc2cccc(Cl)c2)cc1	none (no result: CHX counter, Shiga toxin inh)
CCCc1ccc2oc(C(=O)N3CCN(c4cnccn4)CC3)c(C)c2c1	Pf growth 48h inconclusive, CHX counter 12
C[C@@H](NC(=O)c1nc[nH]c1C(=O)NCc1ccc(CNC(=O)OC(C)(C)C)cc1)c1ccccc1	Pf growth 48h 12µM, Pf growth 96h inconclusive, HCV inh inconclusive (no result: CHX counter, Shiga toxin inh)
O=C1OC2(c3cc(I)c(O)c(I)c3Oc3c2cc(I)c(O)c3I)c2c(Cl)c(Cl)c(Cl)c(Cl)c21	none (no result: Pf growth 48h, HCMV inh, Pf growth 96h, HCV inh)
O=C(O)C(Cc1ccccc1-c1ccccc1)C(=O)O	none
CC(C)(C)NC(=O)NCCc1ccccc1	CHX counter 36, Shiga toxin inh 59
COc1ccc(C2(c3ccc(OC)cc3)NC(=O)N(CC(=O)Nc3ccc(OC(F)F)cc3)C2=O)cc1	Pf growth 48h 12µM, Pf growth 96h inconclusive, HCV inh 13µM
CCOC(=O)[C@H]1[C@H]2COc3ccc(Cl)cc3[C@@H]2N2C(=O)c3cc(OC)ccc3NC(=O)[C@@]12C	Pf growth 48h inconclusive, Pf growth 96h inconclusive, HCV inh inconclusive (no result: CHX counter, Shiga toxin inh)
Cc1cccc(C(=O)NC(=S)NNC(=O)c2ccc(Cl)cc2)c1	HCMV inh -84, Pf growth 96h inconclusive, HCV inh inconclusive
Cc1cc(NC(=O)CSc2nccn2-c2cccc(C)c2C)no1	Pf growth 48h inconclusive, Pf growth 96h 8.28µM, HCV inh 11.2µM
Cc1cc(C)n(-c2nc(NCCC(C)C)c3c4c(sc3n2)COC(C)(C)C4)n1	HCMV inh -96, Pf growth 96h 3.7µM (no result: Pf growth 48h)
COc1cc(/C=C/C(=O)Nc2cccnc2)cc(OC)c1OC	Pf growth 96h 9.28µM, HCV inh inconclusive
COc1ccc(N2CCN(C(=O)c3nc(-c4ccc(Cl)cc4)n4c3CCCCC4)CC2)cc1	none (no result: Pf growth 48h, CHX counter, Pf growth 96h, HCV inh, Shiga toxin inh)
COc1ccc(C2=NN(C(=O)CSc3ncccn3)C(c3ccc(C)cc3)C2)cc1 (configuration not stated)	Pf growth 48h inconclusive, HCMV inh inconclusive, Pf growth 96h inconclusive
O=C1OC2(c3ccc(O)cc3Oc3cc(O)ccc32)c2ccccc21	none (no result: Pf growth 48h, HCMV inh, Pf growth 96h, HCV inh)
CN(C)C1(CNC(=O)COc2ccc(C(C)(C)C)cc2)CCCCC1	none (no result: Pf growth 48h, CHX counter, Pf growth 96h, HCV inh, Shiga toxin inh)
CCCNS(=O)(=O)c1ccc(CCC(=O)NCCc2ccc(OC)c(OC)c2)cc1	none
O=[N+]([O-])c1ccc(N2CCN(S(=O)(=O)c3ccccc3[N+](=O)[O-])CC2)cc1NCc1cccnc1	Pf growth 48h 8.28µM, Pf growth 96h 10.4µM
COc1cc(OC)cc(C(=O)NC(=S)Nc2cc3oc4ccccc4c3cc2OC)c1	HCV inh 1.8µM
CCc1ccc(C(=O)O)cc1	none
O=S(=O)(Nc1cccc(-n2cnnn2)c1)c1cc(Br)ccc1Br	none
Cc1ccc(NC(=O)C(=O)NCC(c2ccc3c(c2)OCO3)N2CCOCC2)cc1C (configuration not stated)	none (no result: Pf growth 48h, CHX counter, Pf growth 96h, HCV inh, Shiga toxin inh)
Cc1ccc(C(=O)OCn2nnc3ccccc3c2=O)cc1[N+](=O)[O-]	Pf growth 96h 2.62µM
N#CC1(NC(=O)COC(=O)Cc2c[nH]c3ccccc23)CCCCC1	none (no result: Pf growth 48h, CHX counter, Pf growth 96h, HCV inh, Shiga toxin inh)
CC(C)NS(=O)(=O)c1ccc(NC(=S)NC(=O)c2cccc([N+](=O)[O-])c2)cc1	HCMV inh inconclusive, Pf growth 96h 13µM
COc1ccc(CN2C(=O)C(n3cccc3)c3cc(OC)ccc32)cc1 (configuration not stated)	none (no result: Pf growth 48h, CHX counter, Pf growth 96h, HCV inh, Shiga toxin inh)
Cc1onc(-c2ccccc2)c1C(=O)Nc1ccc(NC(=O)c2c(-c3ccccc3)noc2C)cc1	none (no result: Pf growth 48h, CHX counter, Pf growth 96h, Shiga toxin inh)
CC(C)CCNC(=O)COc1ccc(N(C)S(=O)(=O)c2ccc(F)cc2)cc1	HCMV inh -87

Screens: PubChem, National Center for Advancing Translational Sciences (NCATS)
